The record followed here is ChEMBL document CHEMBL3988442, “University of Dundee, Small-Polar-MMV Screening Library” (2021).

Out of some 48,000 compounds screened, about 13,000 (27%) showed an effect of 50% or more. The list shows a part of the results.

This assay concerns Wolbachia pipientis. In words: Anti-Wolbachia Cell-Based Screen. Particulars: 5 µM. Format: functional. Further details: scale not given: in the data most compounds retested in dose-response had high values.
For `CC(C)(O)CCc1cccc(C(=O)N2CCC3(CCOCC3)CC2)c1`, the “Percent Effect” value stood at -3.198%.
As for `O=C(c1cccnc1)N1CCCC(Cc2nccs2)C1` (centres undefined), the figure is 104.8%; as for `CN(C)[C@@H]1CO[C@H](CNC(=O)c2ccccc2)[C@H]1O`, 9.178%.
For `O=C(c1nn(-c2ccccc2F)cc1O)N1CCCC1` the value was -1.057%.
For `Cn1ccc(C(=O)N2CCC(c3cc(CCO)n(C)n3)C2)n1` (centres undefined) the value was 79.61%; for `O=C(c1ccc2nncn2c1)N1CCSC2(CCCCC2)C1`, -6.872%.
As for `O=C1CCCN1Cc1ncn2c1CN(C(=O)NC1CCCCC1)CCC2`, the “Percent Effect” value stood at 133.6%.
For `CC(C)(C)CC(=O)N1[C@@H](c2ccco2)[C@@H](CO)C[C@]12CCCCNC2=O` the value was 102.1%; for `CCC(c1ccccc1)N1CCN(C(=O)c2cc(C(N)=O)c[nH]2)CC1` (centres undefined), -8.4%.
As for `Cc1nc(CN(C)Cc2nc(-c3sccc3C)oc2C)no1`, the figure is -9.354%; as for `COCCN1CCC(CNC(=O)c2cc(C)cc(C)c2)C1` (centres undefined), 11.6%; as for `O=C(NC1CCC1)[C@@H]1CCO[C@@H]2CCN(CCc3ccccc3)C[C@H]21.O=C(O)C(F)(F)F`, 10.39%.
As for `CC(=O)N1CCN(Cc2nnc(C(C)(C)C)o2)CC1`, the figure is -8.386%.
With `CC(NC(=O)NCc1cccc(N2CCCC2=O)c1)c1ccccc1` (centres undefined), the “Percent Effect” value is reported as 10.19%.
For `COc1cc(CNCc2c(C(C)C)nn(C)c2N(C)C)ccn1`, the “Percent Effect” value was -8.861%.
As for `Cc1cccc(C(=O)N2CCn3cnc(COCC4CC4)c3C2)n1`, the figure is -8.525%.
Take `CC(C)CNC(=O)c1ccc(NC(=O)NCC2CC2)cc1Cl`: the “Percent Effect” value turned out to be -12.02%.
As for `CSc1ncc(C(=O)N2C[C@H]3CC[C@@H]2CN(Cc2ccccc2)C3)cn1`, the figure is -11.56%; as for `O=C(NCCNCc1cccc2c1OCCCO2)C1CCCC1`, -19.03%; as for `c1cncc(OCCNC2Cc3ccccc3C2)c1`, 2.244%.
With `CSc1sc(NC(=O)C2CCCN(C(N)=O)C2)nc1C` (centres undefined), the “Percent Effect” value is reported as -0.4613%.
As to `O=C(NS(=O)(=O)c1ccc2c(c1)OCCO2)c1ccc(Br)cc1F`, the “Percent Effect” value was found to be -2.402%.
For `O=C(c1ccco1)N1CCCC2(CN(Cc3ccoc3)CCO2)C1` (centres undefined) the value was -2.684%; for `COc1ccc(OC)c(C2CCN(CC(C)(C)N3CCOCC3)C2)c1` (centres undefined), -1.124%.
As for `O=C(Cc1ccc(S(=O)(=O)C(F)F)cc1)N1CCCC1`, the figure is -6.682%; as for `Cc1c(C)n(CC(O)CN2CCC(C)CC2)c2c(Cl)cccc12` (centres undefined), -13.14%; as for `CN1CCN(Cc2ccccc2CNC(=O)c2cc(Cl)ccc2F)CC1`, -3.272%.
In the case of `c1ccc(CNCC2Cn3nncc3CO2)nc1` (centres undefined), the “Percent Effect” value was -9.384%.
As for `CC1CCN(C(=O)[C@@H]2C[C@H]3OCC[C@H]3N(Cc3ccoc3)C2)CC1.O=C(O)C(F)(F)F`, the figure is -6.203%; as for `CCc1nc(CC(=O)N2CCC(C(=O)N3CCCCC3)CC2)cs1`, 9.16%.
Turning to `O=C(c1ccno1)N1CCN2C(=O)N(Cc3ccc(F)cc3)C[C@H]2C1`, the “Percent Effect” value worked out at -2.469%.
As for `O=C(O)C(F)(F)F.O=C(O)c1cc(NS(=O)(=O)c2ccc(Cl)s2)ccc1N1CCOCC1`, the figure is 94.51%; as for `COCCC(=O)N1CCCC(c2nc(O)cc(-c3ccncc3)n2)C1` (centres undefined), 119.6%.
For `CC(C)CNC(=O)CNC(=O)NC(C)COc1ccccc1F` (centres undefined) the value was 103.7%; for `CC(C)c1noc(Cn2ncn3cccc3c2=O)n1`, -11.32%; for `Cc1nnc(CCNC2CCN(c3ncnc4c(C)csc34)CC2)s1`, -2.082%.
Turning to `Cc1ccc(CNC(=O)Nc2cc(C(F)(F)F)c[nH]c2=O)cn1`, the “Percent Effect” value is 3.357%.
For `Cn1ccc(CS(=O)(=O)Cc2ccccc2)cc1=O` the value was -1.625%; for `CC1CCCN(Cc2ccc(OCc3nccn3C)cc2)C1` (centres undefined), 64.75%; for `CCN(CC)CCCNCC1CCOC(C)(C)C1` (centres undefined), 90.59%.
For `COC(=O)c1oc(CNC(C)(C)CO)cc1C`, the “Percent Effect” value is on record as 5.82%.
For `COc1cccc(CNCc2nc3ccccc3c(=O)[nH]2)c1` the value was 145%.
As for `CCN(Cc1ccoc1)C(=O)NC1CCN(CC2CCCC2)CC1`, the figure is -1.692%; as for `Cn1c(Nc2ccc(F)cc2)c(C#N)c(=O)n(C)c1=O`, 7.851%; as for `CC(CCSc1ccccc1)N1CCCN(C(N)=O)CC1` (centres undefined), 1.732%.
As for `Cc1cc(=O)[nH]c(-n2nc(C)c(CCC(=O)NCc3ccco3)c2C)n1`, the figure is 133%.
Regarding `CC(C)n1cc(CN2CCCN(C(=O)CN3CCCC3=O)CC2)cn1`, the “Percent Effect” value worked out at 122.9%.
As for `CCCc1cc(NCc2noc(COC)n2)n2nccc2n1`, the figure is 6.33%; as for `CC(C)Nc1ncccc1C(=O)NCc1ccnn1C`, -5.174%; as for `COC(=O)C(NC(=O)c1cc(F)cc(F)c1)c1cccnc1` (centres undefined), 7.008%.
Take `COc1ccccc1CC(=O)N1CCCC(n2nc(C)cc2C)C1` (centres undefined): the “Percent Effect” value amounted to 7.114%.
For `CCCc1c(C(=O)N2CCN(c3ncccn3)CC2)cnn1C` the value was -7.534%; for `CC(C)NC(=O)COc1cccc(-c2nc(C(C)C)no2)c1`, 105.1%.
For the compound `COCC(=O)N1CCC(c2noc3nc(C)cc(C(F)(F)F)c23)CC1`, the “Percent Effect” value is on record as -9.714%.
